# Columns and labels:
# [1] = biological target: Serine/threonine-protein kinase PLK3 (Homo sapiens) (UniProt Q9H4B4); settings: at 1 µM
# [2] = biological target: Serine/threonine-protein kinase PLK3 (Homo sapiens) (UniProt Q9H4B4); settings: at 10 µM
# [3] = biological target: T1, cAMP-dependent protein kinase catalytic subunit PRKX (Homo sapiens) (UniProt P51817); settings: at 1 µM
# T1 sequence (whole entry): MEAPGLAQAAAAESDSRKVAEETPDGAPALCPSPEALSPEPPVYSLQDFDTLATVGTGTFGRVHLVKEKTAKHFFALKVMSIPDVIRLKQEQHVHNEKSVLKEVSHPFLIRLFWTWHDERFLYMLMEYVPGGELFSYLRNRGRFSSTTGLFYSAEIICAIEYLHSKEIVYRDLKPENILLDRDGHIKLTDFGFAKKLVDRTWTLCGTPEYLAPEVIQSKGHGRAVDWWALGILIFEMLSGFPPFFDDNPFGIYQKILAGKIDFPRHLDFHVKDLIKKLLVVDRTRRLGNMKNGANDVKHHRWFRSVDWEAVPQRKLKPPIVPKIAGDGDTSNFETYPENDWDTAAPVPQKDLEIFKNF
# [4] = biological target: T1, cAMP-dependent protein kinase catalytic subunit PRKX (Homo sapiens); settings: at 10 µM
# [5] = biological target: Protein-tyrosine kinase 2-beta (Homo sapiens) (UniProt Q14289); settings: at 1 µM
# [6] = biological target: Protein-tyrosine kinase 2-beta (Homo sapiens) (UniProt Q14289); settings: at 10 µM
# [7] = biological target: Receptor-interacting serine/threonine-protein kinase 2 (Homo sapiens) (UniProt O43353); settings: at 1 µM
# [8] = biological target: Receptor-interacting serine/threonine-protein kinase 2 (Homo sapiens) (UniProt O43353); settings: at 10 µM
# [9] = biological target: Rho-associated protein kinase 1 (Homo sapiens) (UniProt Q13464); settings: at 1 µM
# [10] = biological target: Rho-associated protein kinase 1 (Homo sapiens) (UniProt Q13464); settings: at 10 µM
# [11] = biological target: Rho-associated protein kinase 2 (Homo sapiens) (UniProt O75116); settings: at 1 µM
# [12] = biological target: Rho-associated protein kinase 2 (Homo sapiens) (UniProt O75116); settings: at 10 µM
# [13] = biological target: Proto-oncogene tyrosine-protein kinase receptor Ret (Homo sapiens) (UniProt P07949); settings: at 1 µM
# [14] = biological target: Proto-oncogene tyrosine-protein kinase receptor Ret (Homo sapiens) (UniProt P07949); settings: at 10 µM
# [15] = biological target: Macrophage-stimulating protein receptor (Homo sapiens) (UniProt Q04912); settings: at 1 µM
# [16] = biological target: Macrophage-stimulating protein receptor (Homo sapiens) (UniProt Q04912); settings: at 10 µM
# [17] = biological target: Proto-oncogene tyrosine-protein kinase ROS (Homo sapiens) (UniProt P08922); settings: at 1 µM
# [18] = biological target: Proto-oncogene tyrosine-protein kinase ROS (Homo sapiens) (UniProt P08922); settings: at 10 µM
# [19] = biological target: T2, Tyrosine-protein kinase receptor TYRO3 (Homo sapiens) (UniProt Q06418); settings: at 1 µM
# T2 sequence (whole entry): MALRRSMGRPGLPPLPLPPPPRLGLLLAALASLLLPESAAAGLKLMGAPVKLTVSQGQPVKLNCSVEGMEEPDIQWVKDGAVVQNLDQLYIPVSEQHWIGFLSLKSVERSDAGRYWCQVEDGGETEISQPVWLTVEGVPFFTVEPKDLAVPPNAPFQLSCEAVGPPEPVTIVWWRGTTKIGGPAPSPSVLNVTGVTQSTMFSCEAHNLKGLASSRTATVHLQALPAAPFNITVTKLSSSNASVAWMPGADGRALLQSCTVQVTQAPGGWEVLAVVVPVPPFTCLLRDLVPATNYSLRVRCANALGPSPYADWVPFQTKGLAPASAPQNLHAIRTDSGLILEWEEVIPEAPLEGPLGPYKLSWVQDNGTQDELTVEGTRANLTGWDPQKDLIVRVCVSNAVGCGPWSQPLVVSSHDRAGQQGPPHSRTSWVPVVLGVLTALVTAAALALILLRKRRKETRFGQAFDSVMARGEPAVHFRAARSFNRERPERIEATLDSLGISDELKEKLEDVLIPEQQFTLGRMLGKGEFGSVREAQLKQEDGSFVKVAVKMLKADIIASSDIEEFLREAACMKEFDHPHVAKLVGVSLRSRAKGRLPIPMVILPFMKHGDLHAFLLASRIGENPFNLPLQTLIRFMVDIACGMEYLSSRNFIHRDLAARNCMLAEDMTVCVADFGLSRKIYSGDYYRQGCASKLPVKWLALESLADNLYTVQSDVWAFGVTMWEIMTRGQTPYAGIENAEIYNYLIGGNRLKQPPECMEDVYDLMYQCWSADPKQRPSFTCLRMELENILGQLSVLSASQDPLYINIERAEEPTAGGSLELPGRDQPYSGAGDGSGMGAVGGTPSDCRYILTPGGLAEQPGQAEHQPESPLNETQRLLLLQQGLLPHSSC
# [20] = biological target: T2, Tyrosine-protein kinase receptor TYRO3 (Homo sapiens); settings: at 10 µM
# Chain of Rho-associated protein kinase 1 (Homo sapiens) (Q13464 2-1354 limits assumed): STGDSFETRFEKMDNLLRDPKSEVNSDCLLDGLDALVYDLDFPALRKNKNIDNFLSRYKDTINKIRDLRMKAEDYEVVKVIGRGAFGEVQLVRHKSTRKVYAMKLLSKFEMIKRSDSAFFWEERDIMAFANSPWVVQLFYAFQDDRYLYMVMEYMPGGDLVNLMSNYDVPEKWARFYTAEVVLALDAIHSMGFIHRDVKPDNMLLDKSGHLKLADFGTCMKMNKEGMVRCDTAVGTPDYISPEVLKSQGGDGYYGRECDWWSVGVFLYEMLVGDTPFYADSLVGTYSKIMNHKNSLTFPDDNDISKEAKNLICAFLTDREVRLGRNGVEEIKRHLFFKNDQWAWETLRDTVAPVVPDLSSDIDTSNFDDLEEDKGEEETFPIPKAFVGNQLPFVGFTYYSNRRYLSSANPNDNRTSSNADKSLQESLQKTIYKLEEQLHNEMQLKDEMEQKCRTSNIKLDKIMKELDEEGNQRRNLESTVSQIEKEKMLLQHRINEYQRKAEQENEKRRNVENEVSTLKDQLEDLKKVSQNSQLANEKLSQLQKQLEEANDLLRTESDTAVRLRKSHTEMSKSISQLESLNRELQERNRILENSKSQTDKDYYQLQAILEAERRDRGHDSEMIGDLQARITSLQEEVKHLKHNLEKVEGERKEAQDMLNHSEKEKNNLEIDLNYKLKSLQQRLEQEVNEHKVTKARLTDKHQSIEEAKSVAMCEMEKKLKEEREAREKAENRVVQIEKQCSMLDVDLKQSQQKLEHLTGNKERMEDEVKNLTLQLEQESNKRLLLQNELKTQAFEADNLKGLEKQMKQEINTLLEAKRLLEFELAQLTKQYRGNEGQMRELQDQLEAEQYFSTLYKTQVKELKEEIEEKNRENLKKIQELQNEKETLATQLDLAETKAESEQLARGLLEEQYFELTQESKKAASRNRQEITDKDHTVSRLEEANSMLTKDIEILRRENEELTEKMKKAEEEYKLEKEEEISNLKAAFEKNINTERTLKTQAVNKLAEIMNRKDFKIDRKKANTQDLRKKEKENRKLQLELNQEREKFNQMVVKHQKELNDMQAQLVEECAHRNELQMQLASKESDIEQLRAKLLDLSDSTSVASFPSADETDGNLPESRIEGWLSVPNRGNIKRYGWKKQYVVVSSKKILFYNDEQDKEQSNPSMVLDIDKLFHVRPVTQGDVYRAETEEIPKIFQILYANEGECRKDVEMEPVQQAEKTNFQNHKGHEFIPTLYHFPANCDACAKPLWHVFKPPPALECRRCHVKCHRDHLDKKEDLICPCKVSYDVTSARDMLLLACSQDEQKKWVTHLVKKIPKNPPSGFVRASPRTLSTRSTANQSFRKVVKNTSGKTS
# Chain of Macrophage-stimulating protein receptor (Homo sapiens) (Q04912 25-304 limits assumed): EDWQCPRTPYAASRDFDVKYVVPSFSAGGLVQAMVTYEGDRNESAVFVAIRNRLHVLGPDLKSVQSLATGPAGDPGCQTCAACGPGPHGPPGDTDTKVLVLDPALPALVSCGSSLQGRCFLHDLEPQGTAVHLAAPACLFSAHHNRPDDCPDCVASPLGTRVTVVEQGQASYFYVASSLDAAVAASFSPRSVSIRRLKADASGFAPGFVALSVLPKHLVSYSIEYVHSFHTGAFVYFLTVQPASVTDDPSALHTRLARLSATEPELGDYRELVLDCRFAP
# Chain of Macrophage-stimulating protein receptor (Homo sapiens) (Q04912 310-1400 limits assumed): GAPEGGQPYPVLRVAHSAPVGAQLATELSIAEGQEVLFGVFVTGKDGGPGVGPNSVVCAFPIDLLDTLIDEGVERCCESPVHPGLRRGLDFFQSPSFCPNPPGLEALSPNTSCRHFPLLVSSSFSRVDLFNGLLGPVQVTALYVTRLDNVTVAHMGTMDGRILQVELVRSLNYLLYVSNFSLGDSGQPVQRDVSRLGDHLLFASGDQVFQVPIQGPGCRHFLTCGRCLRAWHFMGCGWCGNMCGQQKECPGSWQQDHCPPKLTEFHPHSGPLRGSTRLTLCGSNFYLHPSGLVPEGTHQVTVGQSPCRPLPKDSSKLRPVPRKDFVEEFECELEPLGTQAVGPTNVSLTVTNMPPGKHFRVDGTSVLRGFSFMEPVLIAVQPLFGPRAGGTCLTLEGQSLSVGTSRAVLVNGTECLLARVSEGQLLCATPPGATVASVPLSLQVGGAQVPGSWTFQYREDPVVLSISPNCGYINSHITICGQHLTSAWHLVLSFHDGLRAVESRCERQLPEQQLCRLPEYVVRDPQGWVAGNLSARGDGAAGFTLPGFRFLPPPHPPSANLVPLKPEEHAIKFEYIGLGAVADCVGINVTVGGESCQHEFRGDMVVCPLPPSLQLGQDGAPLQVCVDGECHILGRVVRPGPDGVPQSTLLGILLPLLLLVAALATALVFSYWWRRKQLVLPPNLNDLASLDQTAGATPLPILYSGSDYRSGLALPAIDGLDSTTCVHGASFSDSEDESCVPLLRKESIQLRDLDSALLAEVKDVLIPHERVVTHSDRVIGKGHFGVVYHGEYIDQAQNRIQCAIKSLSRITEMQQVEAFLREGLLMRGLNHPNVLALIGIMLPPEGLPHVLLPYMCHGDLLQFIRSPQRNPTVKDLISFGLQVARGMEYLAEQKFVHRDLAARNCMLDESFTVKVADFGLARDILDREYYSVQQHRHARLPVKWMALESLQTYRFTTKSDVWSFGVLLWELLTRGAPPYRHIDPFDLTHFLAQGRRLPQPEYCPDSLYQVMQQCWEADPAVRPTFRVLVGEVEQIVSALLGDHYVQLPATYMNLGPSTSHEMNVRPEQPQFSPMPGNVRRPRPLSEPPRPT
# Chain of Serine/threonine-protein kinase PLK3 (Homo sapiens) (Q9H4B4 whole entry, looked up): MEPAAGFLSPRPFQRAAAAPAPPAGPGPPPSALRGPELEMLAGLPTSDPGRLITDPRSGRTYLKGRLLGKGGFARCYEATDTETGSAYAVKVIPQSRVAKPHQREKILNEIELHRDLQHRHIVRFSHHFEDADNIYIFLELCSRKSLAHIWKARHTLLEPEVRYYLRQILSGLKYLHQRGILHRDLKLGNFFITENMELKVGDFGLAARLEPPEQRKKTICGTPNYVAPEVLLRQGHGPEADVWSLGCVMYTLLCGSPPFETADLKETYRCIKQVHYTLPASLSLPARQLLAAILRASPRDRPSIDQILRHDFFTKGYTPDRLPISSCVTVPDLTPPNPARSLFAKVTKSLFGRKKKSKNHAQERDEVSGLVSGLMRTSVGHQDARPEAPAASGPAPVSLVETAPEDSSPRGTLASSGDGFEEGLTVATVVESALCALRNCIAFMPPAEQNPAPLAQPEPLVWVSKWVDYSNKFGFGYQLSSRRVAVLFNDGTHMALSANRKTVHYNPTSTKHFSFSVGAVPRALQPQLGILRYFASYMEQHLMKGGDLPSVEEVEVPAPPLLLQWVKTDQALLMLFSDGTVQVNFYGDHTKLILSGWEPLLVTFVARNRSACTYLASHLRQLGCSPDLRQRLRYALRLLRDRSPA
# Chain of Receptor-interacting serine/threonine-protein kinase 2 (Homo sapiens) (O43353 whole entry): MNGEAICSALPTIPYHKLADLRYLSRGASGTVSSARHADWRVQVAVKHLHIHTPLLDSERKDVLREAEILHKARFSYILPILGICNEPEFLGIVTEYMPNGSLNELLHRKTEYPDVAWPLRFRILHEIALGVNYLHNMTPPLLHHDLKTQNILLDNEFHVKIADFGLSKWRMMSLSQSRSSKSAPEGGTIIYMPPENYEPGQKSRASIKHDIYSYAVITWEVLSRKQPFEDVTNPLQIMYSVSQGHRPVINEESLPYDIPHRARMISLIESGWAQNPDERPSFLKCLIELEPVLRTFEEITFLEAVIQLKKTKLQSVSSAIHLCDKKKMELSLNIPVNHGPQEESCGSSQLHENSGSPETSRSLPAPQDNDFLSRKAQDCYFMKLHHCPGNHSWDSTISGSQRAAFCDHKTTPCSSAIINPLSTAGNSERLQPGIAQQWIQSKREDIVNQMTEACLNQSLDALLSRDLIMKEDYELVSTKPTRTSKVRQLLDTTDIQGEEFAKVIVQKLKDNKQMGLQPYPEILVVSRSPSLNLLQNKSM
# Chain of Proto-oncogene tyrosine-protein kinase receptor Ret (Homo sapiens) (P07949 whole entry): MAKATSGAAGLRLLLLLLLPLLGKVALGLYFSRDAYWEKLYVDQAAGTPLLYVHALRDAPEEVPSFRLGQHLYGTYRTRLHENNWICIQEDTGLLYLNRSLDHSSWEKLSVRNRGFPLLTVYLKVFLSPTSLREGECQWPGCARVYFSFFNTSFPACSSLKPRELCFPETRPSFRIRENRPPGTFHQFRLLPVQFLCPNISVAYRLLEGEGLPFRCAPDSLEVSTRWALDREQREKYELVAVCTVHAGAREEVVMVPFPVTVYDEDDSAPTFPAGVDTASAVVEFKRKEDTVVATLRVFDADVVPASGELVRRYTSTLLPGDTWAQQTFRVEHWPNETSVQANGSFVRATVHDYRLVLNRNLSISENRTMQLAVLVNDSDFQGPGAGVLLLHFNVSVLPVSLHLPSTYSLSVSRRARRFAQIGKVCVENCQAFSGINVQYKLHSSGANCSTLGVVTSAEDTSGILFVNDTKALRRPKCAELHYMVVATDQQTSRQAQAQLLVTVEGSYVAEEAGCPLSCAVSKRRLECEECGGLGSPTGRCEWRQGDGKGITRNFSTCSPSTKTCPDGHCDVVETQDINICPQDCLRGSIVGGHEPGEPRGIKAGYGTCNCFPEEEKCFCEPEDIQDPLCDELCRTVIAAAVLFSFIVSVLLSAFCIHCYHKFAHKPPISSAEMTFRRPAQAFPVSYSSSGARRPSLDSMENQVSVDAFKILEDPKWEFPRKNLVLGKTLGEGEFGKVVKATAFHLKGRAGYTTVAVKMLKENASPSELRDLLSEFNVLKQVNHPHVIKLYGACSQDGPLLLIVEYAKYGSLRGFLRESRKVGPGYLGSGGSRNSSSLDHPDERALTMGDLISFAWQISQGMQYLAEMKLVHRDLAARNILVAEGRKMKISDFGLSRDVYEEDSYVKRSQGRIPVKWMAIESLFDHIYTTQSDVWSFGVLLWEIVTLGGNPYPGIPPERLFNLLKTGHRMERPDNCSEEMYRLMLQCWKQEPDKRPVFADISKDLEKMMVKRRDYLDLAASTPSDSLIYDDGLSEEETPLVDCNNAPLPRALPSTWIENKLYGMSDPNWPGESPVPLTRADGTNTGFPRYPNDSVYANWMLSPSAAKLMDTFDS
Compound,residual activity [1],residual activity [2] [%],residual activity [3] [%],residual activity [4] [%],residual activity [5] [%],residual activity [6] [%],residual activity [7] [%],residual activity [8] [%],residual activity [9] [%],residual activity [10] [%],residual activity [11] [%],residual activity [12] [%],residual activity [13] [%],residual activity [14] [%],residual activity [15] [%],residual activity [16] [%],residual activity [17] [%],residual activity [18] [%],residual activity [19] [%],residual activity [20] [%]
O=C1NC(=O)/C(=C\c2ccc3nccnc3c2)S1,95% (inactive),85,67,27,124,103,56,21,109,107,95,80,98,96,88,76,94,99,89,92
CO[C@H]1C[C@@H]2CC[C@@H](C)[C@@](O)(O2)C(=O)C(=O)N2CCCC[C@H]2C(=O)O[C@H]([C@H](C)C[C@@H]2CC[C@@H](O)[C@H](OC)C2)CC(=O)[C@H](C)/C=C(\C)[C@@H](O)[C@@H](OC)C(=O)[C@H](C)C[C@H](C)/C=C/C=C/C=C/1C,93% (inactive),94,98,94,119,99,84,84,127,140,99,92,102,107,99,80,90,92,94,118
Cc1cncc2cccc(S(=O)(=O)N3CCCN(C(=O)CN)C[C@H]3C)c12,98% (inactive),92,57,13,122,55,95,76,34,14,1,-1,91,90,89,70,90,82,83,95
O=C(O)c1ccc2c3c1cccc3c(=O)n1c3ccccc3nc21,106% (inactive),98,84,68,88,42,96,82,113,80,119,107,97,61,106,109,109,101,98,88
COc1ccc(CNc2nc(N(CCO)CCO)nc3c2ncn3C(C)C)cc1,97% (inactive),95,95,101,83,85,83,78,121,109,91,96,108,97,76,85,96,85,116,97
Oc1n[nH]c2nnc(-c3c(-c4ccccc4)nn4ccccc34)cc12,96% (inactive),89,86,81,102,88,87,85,121,104,83,91,102,80,70,53,91,87,109,97
COc1cc2ncnc(Nc3ccc(O)c(Br)c3)c2cc1OC,92% (inactive),88,90,66,85,42,20,8,116,102,39,40,23,1,90,50,88,84,38,4
Cc1ccc(NC2=CC(=O)c3sc(C)nc3C2=O)cc1,97% (inactive),91,102,97,108,102,81,89,117,102,87,90,109,97,79,81,101,88,98,101
O=C(Nc1cccc(Nc2cc(Nc3cccc(C(F)(F)F)c3)ncn2)c1)C1CC1,97% (inactive),90,102,100,104,63,53,41,101,99,94,80,89,95,96,53,92,88,88,30
CCN(CC)CCCCN1c2ccccc2Oc2ccc(Cl)cc21,101% (inactive),99,109,101,131,115,105,85,113,121,110,91,108,117,105,91,100,101,108,108
N#C/C(=C(\N)Sc1ccc(N)cc1)c1ccccc1C(F)(F)F,101% (inactive),90,95,109,100,97,93,98,110,103,102,95,109,90,88,83,100,89,103,98
COc1cc2ncnc(Nc3ccc(Oc4ccccc4)cc3)c2cc1OC,87% (inactive),95,92,132,96,69,28,19,115,126,104,84,25,7,92,59,102,101,14,7
O=C1Nc2cc(Br)ccc2/C1=C1/Nc2ccccc2/C1=N\O,100% (inactive),91,73,36,10,3,78,85,113,102,90,93,1,0,79,89,90,87,81,78
